Measured values from PubChem BioAssay (EPA / NIEHS).
Several values for one entry are separate records, joined by “and”; a condition that tells them apart may be missing. Identical values can stand only once. More than one record can exist for a structure, and the calls need not agree. Activity calls are given as the source filed them. The calls were made as follows: active = hit-call score of the fitted dose curve at least 0.9, where 1 is the maximum; inactive = score below 0.9.

Each compound was assayed on Matrix Metallopeptidase 1 (MMP1), MMP1 (gene 4312) (assay: BSK_BE3C_MMP1: BioMAP Diversity Plus: BE3C Assay for Matrix Metallopeptidase 1 (MMP1) Biomarker Activity (AID 2283024)). Conditions: primary human bronchial epithelial cells; actives raise or lower the signal.
Experimental: BSK_BE3C is a cell-based, multiplexed-readout assay that uses bronchial epithelial cell, a human lung primary cell, with measurements taken at 24 hours after chemical dosing in a 96-well plate.BSK_BE3C_MMP1 is an assay component measured in the BSK_BE3C assay. It measures MMP-1 antibody related to regulation of gene expression using ELISA technology.Data from the assay component BSK_BE3C_MMP1 was analyzed into 1 assay endpoint. This assay endpoint, BSK_BE3C_MMP1, was analyzed with bidirectional fitting relative to DMSO as the negative control and baseline of activity. Using a type of binding reporter, gain or loss-of-signal activity can be used to understand changes in the signaling as they relate to the gene MMP1. Furthermore, this assay endpoint can be referred to as a primary readout, because this assay has produced multiple assay endpoints where this one serves a signaling function. To generalize the intended target to other relatable targets, this assay endpoint is annotated to the protease intended target family, where the subfamily is matrix metalloproteinase.
The levels of cell surface (or secreted, indicated by the prefix "s") biomarker endpoints were measured by ELISA. Overt cytotoxicity to cells in confluent adherent cultures (all systems other than the BT system) was assessed by measuring total protein levels using sulforhodamine B (SRB) staining in parallel cultures at the time of biomarker measurements, indicated as SRB endpoints. For proliferation assays for adherent cell types, individual cell types are cultured at sub-confluence and relative cell numbers quantified by SRB staining at time points optimized for each system (48 h: 3C and CASM3C systems; 72 h: BT and HDF3CGF systems; 96 h: SAg system). SRB was performed by staining cells with 0.1% SRB after fixation with 10% TCA and reading wells at 560 nm.Viability and proliferation of PBMC (T cells) was quantified by Alamar Blue reduction for the SAg and BT systems. For PBMC viability (referred to as PBMC Cytotoxicity within the assay endpoint names), cells were plated (75,000/well in a 96-well plate) and then chemical samples added for 1 h before addition of activators, SEB and TSST-1 (20 ng/mL final concentration each). Cells were incubated for 90 h. Then, Alamar Blue (20 uL/well) (Invitrogen, Cat DAL1100) was added for 6 h, and the plates were read with a fluorescence microplate reader at 546/580 nm (excitation/emission). For PBMC proliferation, cells were plated and activated as above but incubated for only 16 h prior to addition of Alamar Blue. Plates were read after 6 h.

For `CCCCC(CC)C(=O)O` (stereo not given), which outcome is on record?
The outcome was “inactive”.

How did the outcome turn out when `CCC(C)c1ccccc1O` (stereo not given) was run?
Its outcome is “inactive”.

With `CCCCc1oc2ccccc2c1C(=O)c1cc(I)c(OCCN(CC)CC)c(I)c1` as the compound, how does the AC50 read?
Its AC50 is 25 µM (active).

How did the outcome turn out when `CC(=O)Nc1ccc(O)cc1` was run?
The outcome was “inactive”.

`O=C(NCc1ncc(C(F)(F)F)cc1Cl)c1c(Cl)cccc1Cl` was tested. Which outcome did it give?
The outcome was “inactive”.

`COc1cccc(O)c1` was tested. Which AC50 did it give?
Its AC50 is 0.193 µM (active).

`C=CC(=O)OCCC(F)(F)C(F)(F)C(F)(F)C(F)(F)C(F)(F)C(F)(F)C(F)(F)C(F)(F)F` was tested. Which outcome did it give?
Its outcome is “inactive”.

For `O=P(O)(O)CCC(F)(F)C(F)(F)C(F)(F)C(F)(F)C(F)(F)C(F)(F)F`, which AC50 is on record?
Its AC50 is 40 µM (active).

What about the outcome of the same compound?
Its outcome is “inactive”.

With `O=P(O)(O)CCC(F)(F)C(F)(F)C(F)(F)C(F)(F)C(F)(F)C(F)(F)C(F)(F)C(F)(F)F` as the compound, how does the outcome read?
The outcome was “inactive”.

And the AC50?
The AC50 was 11.5 µM (active).

With `CS(=O)(=O)c1ccc([C@@H](CC2CCCC2)C(=O)Nc2cnccn2)cc1Cl` as the compound, how does the AC50 read?
The AC50 was 9.05 µM (active).

`O=C(NO)c1ccccc1` was tested. Which outcome did it give?
Its outcome is “inactive”.

For `O=C(CC(=O)C(F)(F)C(F)(F)C(F)(F)F)c1cccs1`, which AC50 is on record?
Its AC50 is 43.6 µM (active) and 45.2 µM (active).

How did the outcome turn out when `COCN(COC)c1nc(N(COC)COC)nc(N(COC)COC)n1` was run?
The outcome was “inactive”.

`Clc1ccc(Nc2nnc(Cc3ccncc3)c3ccccc23)cc1` was tested. Which outcome did it give?
Its outcome is “inactive”.

Which AC50 does the source give for `CCCCCc1ccc(O)cc1` here?
The AC50 was 30.2 µM (active).

`OCC(CO)(CBr)CBr` was tested. Which outcome did it give?
Its outcome is “inactive”.

Which AC50 does the source give for `CCCCCCCCCCCCCCCCCC[N+](C)(C)Cc1ccccc1` here?
The AC50 was 10 µM (active).

How did the outcome turn out when `CCOC(=O)CN[C@@H](C(=O)N1CC[C@H]1C(=O)NCc1ccc(/C(N)=N/O)cc1)C1CCCCC1` was run?
The outcome was “inactive”.

`O=C1NS(=O)(=O)c2ccccc21` was tested. Which outcome did it give?
The outcome was “inactive”.

`CC[N+](CC)(CC)Cc1ccccc1` was tested. Which outcome did it give?
Its outcome is “inactive”.

With `Oc1c(Cl)cc(Cl)cc1Sc1cc(Cl)cc(Cl)c1O` as the compound, how does the outcome read?
The outcome was “inactive”.

How did the outcome turn out when `C[C@]12CC[C@@H]3c4ccc(O)cc4CC[C@H]3[C@@H]1C[C@@H](O)[C@@H]2O` was run?
Its outcome is “inactive”.

How did the outcome turn out when `CCCCC=O` was run?
Its outcome is “inactive”.

How did the outcome turn out when `Cc1ccc(C(=O)c2ccccc2)cc1` was run?
Its outcome is “inactive”.

Which outcome does the source give for `C=CC(C)(CCC=C(C)C)OC(C)=O` (stereo not given) here?
Its outcome is “inactive”.

Which results are given for `CN(CCO)S(=O)(=O)C(F)(F)C(F)(F)C(F)(F)C(F)(F)C(F)(F)C(F)(F)C(F)(F)C(F)(F)F`?
outcome: inactive; AC50: 1.63 µM (active)

What does the source list for `O=S(=O)(O)C(F)(F)C(F)(F)C(F)(F)C(F)(F)C(F)(F)C(F)(F)C(F)(F)C(F)(F)C(F)(F)C(F)(F)F`?
AC50: 3.54 µM (active); outcome: inactive

How did the outcome turn out when `Oc1cc2ccccc2cc1O` was run?
Its outcome is “inactive”.

`C=CC(=C)CC/C=C(\C)CCC=C(C)C` was tested. Which AC50 did it give?
Its AC50 is 0.00695 µM (active).

`Oc1ccc(Cc2ccccc2O)cc1` was tested. Which outcome did it give?
The outcome was “inactive”.

`O=C(c1ccccc1)c1ccccc1` was tested. Which outcome did it give?
Its outcome is “inactive”.

`Cc1cccc2c1ccc1ccccc12` was tested. Which outcome did it give?
Its outcome is “inactive”.

Which results are given for `O=C(O)CCC(F)(F)C(F)(F)C(F)(F)C(F)(F)C(F)(F)C(F)(F)F`?
AC50: 7.99 µM (active); outcome: inactive

For `CCCCC(CC)C(=O)OCCOCCOCCOCCOC(=O)C(CC)CCCC` (stereo not given), which outcome is on record?
Its outcome is “inactive”.

How did the outcome turn out when `O=C(CCCN1CCC(O)(c2ccc(Cl)cc2)CC1)c1ccc(F)cc1` was run?
The outcome was “inactive”.
